Screening results deposited in PubChem BioAssay by National Center for Advancing Translational Sciences (NCATS).
POLB inh: qHTS Assay for Inhibitors of DNA Polymerase Beta; P06746; Pol beta primer extension/strand displacement, fluorescence kinetic; Potency, µM (doses to about 114 µM), for the others: at the highest dose activity change, negative = inhibition, usual class: inhibitors; 340,000 compounds, 1.3% hits; AID 485314, 2010; also: % is scaled to controls: 0 for no effect and ±100 for the full control effect
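Enzyme-only controls used 10 nM Pol beta; buffer lacking enzyme served as negative control. Compound preincubated 15 min, then 50 nM substrate added; 0 and 10 min reads at room temperature.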
WRN helicase inh: qHTS for Inhibitors of WRN Helicase; WRN helicase unwinding, fluorescent forked duplex, kinetic; Potency, µM (highest dose often 114 µM), without a hit: at the top dose activity change, negative = inhibition, usual class: inhibitors; 360,000 compounds, 0.46% hits; AID 651768, 2012; also: % is scaled to controls: 0 for no effect and ±100 for the full control effect; nearly all actives have a fitted effect of over 55% in size
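Enzyme (20 nM final) and test compound sit together 15 min at room temperature before substrate addition. Substrate is a single-forked duplex oligonucleotide (100 nM) labelled with fluorophore and quencher, with 2 mM ATP; helicase unwinding raises red fluorescence, read kinetically.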
Pol kappa inh: qHTS for Inhibitors of Polymerase Kappa. purified Pol kappa, fluorescent DNA synthesis assay, 10 min. Potency, µM (doses to about 107 µM), for the others: at the highest dose activity, negative = inhibition, hits mostly inhibitors. 400,000 compounds, 0.53% hits. AID 588579, 2011; also: % is scaled to controls: 0 for no effect and ±100 for the full control effect
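50 nM final substrate added after 15 min RT preincubation of 10 nM Pol kappa with compound; fluorescence read at 0 and 10 min.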
FEN1 inh: qHTS Assay for the Inhibitors of Human Flap endonuclease 1 (FEN1) | 390,000 compounds, 0.35% hits | P39748 | Recombinant FEN1 flap cleavage, fluorescence, 15 min | Potency, µM (highest dose often 114 µM), inactives show at the highest dose activity change, negative = inhibition, most hits filed as inhibitors; also: % is scaled to controls: 0 for no effect and ±100 for the full control effect; nearly all actives have a fitted effect of over 65% in size
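FEN1 at 10 nM, compound pretreatment for 15 min (room temperature), 50 nM final substrate to initiate; endpoint reads at 0 and 15 min; DMSO-only plates used as vehicle background.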
Pol eta inh: qHTS for Inhibitors of Polymerase Eta. DNA polymerase eta (Homo sapiens), Q9Y253. recombinant Pol eta, fluorescent DNA replication assay. Potency, µM (doses to about 114 µM), for inactives: top-dose activity change, negative = inhibition, actives largely listed as inhibitors. 390,000 compounds, 1.2% hits. AID 588591, 2011; also: % is scaled to controls: 0 for no effect and ±100 for the full control effect
Target sequence (Q9Y253 whole entry, looked up): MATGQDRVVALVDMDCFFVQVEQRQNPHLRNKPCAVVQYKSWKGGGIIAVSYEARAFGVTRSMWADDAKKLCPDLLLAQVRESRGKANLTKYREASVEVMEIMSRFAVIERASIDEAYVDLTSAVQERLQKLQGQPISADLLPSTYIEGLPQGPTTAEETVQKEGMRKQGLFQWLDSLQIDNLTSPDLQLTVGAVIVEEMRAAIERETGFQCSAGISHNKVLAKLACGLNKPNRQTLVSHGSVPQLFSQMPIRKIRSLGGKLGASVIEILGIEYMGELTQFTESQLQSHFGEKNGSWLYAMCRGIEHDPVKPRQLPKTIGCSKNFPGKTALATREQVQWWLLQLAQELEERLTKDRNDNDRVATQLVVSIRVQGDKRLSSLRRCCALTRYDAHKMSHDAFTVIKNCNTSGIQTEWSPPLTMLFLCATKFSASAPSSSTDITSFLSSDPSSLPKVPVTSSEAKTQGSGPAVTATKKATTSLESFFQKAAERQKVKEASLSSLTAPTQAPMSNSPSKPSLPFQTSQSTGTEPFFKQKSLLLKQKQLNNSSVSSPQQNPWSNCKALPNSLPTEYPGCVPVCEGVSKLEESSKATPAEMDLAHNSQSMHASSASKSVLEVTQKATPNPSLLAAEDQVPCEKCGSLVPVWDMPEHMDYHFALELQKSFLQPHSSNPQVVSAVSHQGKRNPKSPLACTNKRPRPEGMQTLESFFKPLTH
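Fluorescent replication assay: 50 nM final substrate added after a 15 min room-temperature compound preincubation with 10 nM enzyme. Signal taken at 0 min and again at 10 min.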
Pol iota inh: qHTS for Inhibitors of Polymerase Iota. DNA polymerase iota (Homo sapiens), Q9UNA4. Pol iota fluorescent replication assay, 10 min. Potency, µM (top dose mostly 115 µM), for the others: at the highest dose activity, negative = inhibition, most hits filed as inhibitors. 390,000 compounds, 1% hits
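Pol iota at 10 nM preincubated 15 min with compounds at room temperature; reaction started with fluorescent substrate, 50 nM final. Fluorescence read kinetically at 0 and 10 min; buffer-only wells as negative control.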
Starred values were filed as active, the others as inactive; [ ] = another dose, or the depositor's remark. Only some compounds are listed: those with a hit (about 2.4% of all), similar ones and a draw of the others. Calls follow the shape of the dose curve; as a rule, active = well fitted curve in the direction sought with a large enough effect; inconclusive = small, poorly fitted or top-dose-only effect, or another doubt; inactive = no such curve, though single readings can be large; an effect the other way counts as inactive or inconclusive. Potency is read from the fitted curve at half-maximal effect.

What do the screens show for `CSc1ccc(/C=C2\C=Cc3cc([N+](=O)[O-])ccc32)cc1`?
Pol kappa inh: -6.9%; FEN1 inh: -0.7%; Pol iota inh: -6.0%

What do the screens show for `O=C1C(c2cccc(Br)c2)N(CCc2ccccc2)C(=O)CN1C1CCCCC1` (configuration not stated)?
POLB inh: 5.4%; Pol kappa inh: -7.1%[60.1 µM]; FEN1 inh: -1.4%; Pol eta inh: -14.4%; Pol iota inh: 9.2%

Results for CCCNC1=C(N(C(C)=O)c2cccc(F)c2)C(=O)c2ccccc2C1=O ?
POLB inh: 18.0%; WRN helicase inh: -13.8%[57.1 µM]; Pol kappa inh: 0.1%; FEN1 inh: 2.7%; Pol eta inh: -15.0%; Pol iota inh: 79.4µM*

How did O=C(CSc1nc2ccccc2c(=O)n1Cc1ccc(C(=O)NC2CC2)cc1)NCc1ccco1 do in these assays?
POLB inh: 79.4µM*; WRN helicase inh: -1.4%[11.6 µM]; Pol kappa inh: -34.5%; FEN1 inh: 4.2%; Pol eta inh: inconclusive; Pol iota inh: inconclusive

How did COc1ccccc1/C=C(\C#N)c1nc(-c2cc3ccccc3oc2=O)cs1 do in these assays?
POLB inh: -20.7%; Pol kappa inh: -3.7%; FEN1 inh: 7.1%; Pol eta inh: -10.0%; Pol iota inh: 16.7%

How did O=C(O)c1cc(N/N=C/c2ccc(N3CCOCC3)s2)ccc1Cl do in these assays?
POLB inh: 31.6µM*; WRN helicase inh: inconclusive; Pol kappa inh: 28.2µM*; FEN1 inh: inconclusive; Pol eta inh: 11.2µM*; Pol iota inh: 12.6µM*

Results for CCOc1cc(/C=C2\C(=O)N(c3cccc(C(=O)O)c3)N=C2C(F)(F)F)ccc1OCC(=O)Nc1ccccc1OC ?
POLB inh: 20µM*

Results for CCOc1ccc(CNS(=O)(=O)c2ccc3[nH]c(=O)ccc3c2)cc1 ?
POLB inh: 17.1%; Pol kappa inh: -5.1%[60.1 µM]; FEN1 inh: 7.5%; Pol eta inh: -13.0%; Pol iota inh: -3.5%

How did COCCn1c(=O)c(CCc2ccccc2)nc2cnc(N(C)C)nc21 do in these assays?
Pol kappa inh: -2.0%[60.1 µM]

What do the screens show for `CCn1c(SCC(=O)Nc2oc(-c3ccccc3)c(-c3ccccc3)c2C#N)nnc1-c1ccncc1`?
POLB inh: 0.1%; WRN helicase inh: -5.7%[11.6 µM]; Pol kappa inh: inconclusive; FEN1 inh: -18.4%; Pol eta inh: 70.8µM*; Pol iota inh: inconclusive

What do the screens show for `O=C(NN=C1CCN(Cc2ccccc2)CC1)c1cc2ccccc2cc1O`?
POLB inh: -107.9%; WRN helicase inh: 0.8%[11.6 µM]; Pol kappa inh: inconclusive; FEN1 inh: -3.9%; Pol eta inh: inconclusive; Pol iota inh: 79.4µM*

How did CN(C)c1ccc(/C=C/c2nc3ccccc3o2)cc1 do in these assays?
Pol kappa inh: -12.1%; FEN1 inh: -17.6%; Pol iota inh: -17.5%

How did C1CCC(NC(=NC2C3CC4CC(C3)CC2C4)N2CCOCC2)CC1 (configuration not stated) do in these assays?
Pol kappa inh: 9.9%[19.4 µM]
